About 79,000 compounds went through this panel and 15% of them were active in at least one assay; those are over-represented in the sample as a whole. Calls of active or inactive are those of the source. Cut-off read from the data, not from the text of the source: active = growth inhibition above about 70%; inactive = the rest.
Tests used:
[1] = NCI Yeast Anticancer Drug Screen. Data for the rad50 strain (AID 155);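 note: 0% = growth of vehicle-only cultures of the same strain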; details: S. cerevisiae rad50 strain growth inhibition, active compounds read high
Procedure, shortened: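 Yeast carrying a defined DNA repair defect were exposed to test compounds, and growth was compared with vehicle-treated controls to give percent inhibition.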

[2] = NCI Yeast Anticancer Drug Screen. Data for the mec2-1 strain (AID 157); details: S. cerevisiae mec2-1 strain, active compounds read high
Procedure, shortened: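 Growth inhibition is read against vehicle-treated controls after compound exposure of the mec2-1 yeast strain, which is defective in DNA damage repair or cell cycle control.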

[3] = NCI Yeast Anticancer Drug Screen. Data for the sgs1 mgt1 strain (AID 161);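 note: 0% = growth of cultures given vehicle only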; details: S. cerevisiae sgs1 mgt1 strain, active compounds read high
Procedure, shortened: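 This yeast growth screen uses a strain with defined DNA-repair lesions; compound-treated growth is compared with vehicle-treated growth.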

[4] = NCI Yeast Anticancer Drug Screen. Data for the cln2 rad14 strain (AID 165);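 note: 0% = growth equal to vehicle treated cultures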; details: S. cerevisiae cln2 rad14 strain, active compounds read high
Procedure, shortened: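 Growth inhibition, relative to vehicle-treated controls, is the read-out. The test organism is a yeast strain with defined genetic alterations, cln2 rad14.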

[5] = NCI Yeast Anticancer Drug Screen. Data for the bub3 strain (AID 167); details: S. cerevisiae bub3 mutant strain, active compounds read high
Procedure, shortened: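 Compounds were applied to a genetically altered yeast strain carrying a cell-cycle control defect. Growth inhibition was scored against vehicle-treated controls.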

[6] = NCI Yeast Anticancer Drug Screen. Data for the mlh1 rad18 strain (AID 175); details: S. cerevisiae mlh1 rad18 strain growth inhibition, active compounds read high
Procedure, shortened: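 Cells of a genetically altered yeast strain, deficient in DNA damage repair, were treated with compound. Their growth was then compared with that of vehicle-treated cultures to give inhibition.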

[7] = at 5.0 µM (retest, dose inferred, filed as 0.5)
[8] = at 50.0 µM (retest, dose inferred, filed as 5.0)

Measured: growth inhibition

CC1=C(C(=O)Nc2cccc(Cl)c2)C(c2ccccc2O)C(C(=O)Nc2cccc(Cl)c2)=C(C)N1
inactive: [1]; [7] 25% | [1]; [8] 25% | [1]; at 50.0 µM 55.6% | [2]; [7] 14% | [2]; [8] 14% | [2]; at 50.0 µM 65% | [3]; [7] 9% | [3]; [8] 9% | [3]; at 50.0 µM 56.5% | [4]; [7] 10% | [4]; [8] 10% | [4]; at 50.0 µM 59.2% | [5]; [7] 12% | [5]; [8] 12% | [5]; at 50.0 µM 57.9% | [6]; [7] 25% | [6]; [8] 25% | [6]; at 50.0 µM 32.3%

C[C@@]12C(=O)OC(=O)[C@]1(C)[C@H]1CC[C@@H]2O1
active: [1]; [7] 96% | [1]; [8] 98% | [1]; at 50.0 µM 93.2% | [2]; [7] 94% | [2]; [8] 99% | [2]; at 50.0 µM 94.2% | [3]; [7] 97% | [3]; [8] 97% | [3]; at 50.0 µM 93.3% | [4]; [7] 78% | [4]; [8] 98% | [4]; at 50.0 µM 91.8% | [5]; [7] 70% | [5]; [8] 99% | [5]; at 50.0 µM 92.8% | [6]; [7] 96% | [6]; [8] 98% | [6]; at 50.0 µM 92.5%

O=C(C(=O)c1ccncc1)c1ccccc1
inactive: [1]; [7] -148% | [1]; [8] -127% | [1]; at 50.0 µM 7.6% | [2]; [7] -52% | [2]; [8] -55% | [2]; at 50.0 µM 23.1% | [3]; [7] -58% | [3]; [8] -63% | [3]; at 50.0 µM -5.6% | [4]; [7] -59% | [4]; [8] -59% | [4]; at 50.0 µM 34% | [5]; [7] -64% | [5]; [8] -83% | [5]; at 50.0 µM -12.2% | [6]; [7] -117% | [6]; [8] -114% | [6]; at 50.0 µM -14.6%

CCCCCCCN(CCCCCCC)CC(O)c1ccc2ccc3ccccc3c2c1 (stereo not given)
active: [1]; [8] 76% | [2]; [8] 73% | [3]; [8] 85% | [3]; at 50.0 µM 81.2% | [5]; [8] 78% | [6]; [8] 78% | [6]; at 50.0 µM 79.2%
inactive: [1]; [7] 19% | [1]; at 50.0 µM 68.2% | [2]; [7] 8% | [2]; at 50.0 µM 62% | [3]; [7] 36% | [4]; [7] 13% | [4]; [8] 59% | [4]; at 50.0 µM 38% | [5]; [7] 16% | [5]; at 50.0 µM 59.4% | [6]; [7] 12%

O=C(O)CC1(C(=O)O)CCCCC1
inactive: [1]; [7] -9% | [1]; [8] 15% | [1]; at 50.0 µM -16.4% | [2]; [7] -4% | [2]; [8] -1% | [2]; at 50.0 µM -16.6% | [3]; [7] -5% | [3]; [8] -13% | [3]; at 50.0 µM -21.6% | [4]; [7] 6% | [4]; [8] 0% | [4]; at 50.0 µM 18.4% | [5]; [7] -13% | [5]; [8] -14% | [5]; at 50.0 µM -6.9% | [6]; [7] 11% | [6]; [8] 17% | [6]; at 50.0 µM 2.7%

O=C(C[n+]1ccc2ccccc2c1)c1ccc(-c2ccccc2)cc1
inactive: [1]; [7] -5% | [2]; [7] -2% | [3]; [7] -3% | [4]; [7] -4% | [5]; [7] -5% | [6]; [7] -7%
active: [1]; [8] 97% | [1]; at 50.0 µM 98.2% | [2]; [8] 98% | [2]; at 50.0 µM 97.8% | [3]; [8] 97% | [3]; at 50.0 µM 98% | [4]; [8] 96% | [4]; at 50.0 µM 96.8% | [5]; [8] 98% | [5]; at 50.0 µM 98.5% | [6]; [8] 98% | [6]; at 50.0 µM 97.8%

O=C1C=CC(=O)c2c(O)c(N3CCC[C@H]3CO)c(Cl)c(O)c21
active: [1]; [8] 90% | [2]; [8] 90% | [2]; at 50.0 µM 78.9% | [3]; [8] 95% | [5]; [8] 97% | [6]; [8] 90%
inactive: [1]; [7] 20% | [1]; at 50.0 µM 61.2% | [2]; [7] 14% | [3]; [7] 19% | [3]; at 50.0 µM 23.9% | [4]; [7] 13% | [4]; [8] 51% | [4]; at 50.0 µM 20% | [5]; [7] 25% | [5]; at 50.0 µM 34.5% | [6]; [7] 31% | [6]; at 50.0 µM 41.6%

C=C1CC(C)(COc2ccc3c(C)c(C)c(=O)oc3c2C)OC1=O (stereo not given)
active: [1]; [8] 82% | [2]; [8] 90% | [3]; [8] 73% | [5]; [8] 86% | [6]; [8] 94%
inactive: [1]; [7] 26% | [1]; at 50.0 µM -23.4% | [2]; [7] 16% | [2]; at 50.0 µM -75.4% | [3]; [7] 24% | [3]; at 50.0 µM -10.7% | [4]; [7] 30% | [4]; [8] 64% | [4]; at 50.0 µM -23.1% | [5]; [7] 26% | [5]; at 50.0 µM -10.8% | [6]; [7] 29% | [6]; at 50.0 µM -24.7%

CCCCCCCC1SCC(=O)N1c1nncs1 (stereo not given)
inactive: [1]; [7] -11% | [1]; at 50.0 µM -10.8% | [2]; [7] 0% | [2]; [8] 65% | [2]; at 50.0 µM -20.4% | [3]; [7] 0% | [3]; at 50.0 µM 1.45% | [4]; [7] -5% | [4]; at 50.0 µM 3.1% | [5]; [7] 19% | [5]; at 50.0 µM 2.9% | [6]; [7] -10% | [6]; at 50.0 µM 5.7%
active: [1]; [8] 96% | [3]; [8] 95% | [4]; [8] 80% | [5]; [8] 95% | [6]; [8] 73%

CC(C(O)c1ccccc1)C(O)(C(F)(F)F)C(F)(F)F (stereo not given)
inactive: [1]; [7] 8% | [1]; [8] 13% | [1]; at 50.0 µM 8.95% | [2]; [7] 6% | [2]; [8] -3% | [2]; at 50.0 µM -7.6% | [3]; [7] 3% | [3]; [8] 10% | [3]; at 50.0 µM -15.9% | [4]; [7] 1% | [4]; [8] -4% | [4]; at 50.0 µM 15.5% | [5]; [7] -2% | [5]; [8] -7% | [5]; at 50.0 µM -19.6% | [6]; [7] 18% | [6]; [8] 6% | [6]; at 50.0 µM 17.4%
